Bioassay records deposited in PubChem by National Center for Advancing Translational Sciences (NCATS).
In the library only some 7.4% were active in any assay of this set; here they are far more common.
Rab9 promoter act: activates the Rab9 promoter; Huh7 Rab9 promoter-luciferase reporter, luminescence, 24 h; Potency, µM (highest dose often 9.22 µM), inactives show at the top dose activation, negative = inhibition, usual class: activators; hit rate 2.8% among 320,000; AID 485297; also: % of control where 0% means no effect; nearly all actives have a fitted effect of over 60% in size
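Rab9 promoter-driven luciferase in stably transfected Huh7 cells; 1500 cells/well rested 2 h, exposed to compound in DMSO for 24 h at 37 °C, 5% CO2. Luminescence read 10 min after adding luciferase reagent at ambient temperature.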
NPC1 promoter act: NPC1 promoter activation | Huh7 NPC1 promoter luciferase reporter, 24 h | Potency, µM (series often up to 9.22 µM), for the others: at the highest dose activation, hits mostly activators | hit rate 2.4% among 320,000; also: % of control where 0% means no effect; nearly all actives have a fitted effect of over 60% in size
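Luminescence read-out of NPC1 promoter-driven luciferase in stably transfected Huh7 cells; compounds delivered in DMSO and left 24 h at 37C, 5% CO2, qHTS titration format.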
FLuc counter: inhibits or activates purified firefly luciferase, miR-21 counter-screen. Potency, µM (top dose mostly 57.5 µM), for inactives: top-dose activity change, negative = inhibition, usual class: inhibitors. hit rate 6.9% among 360,000. P08659. AID 588342. purified FLuc, Km substrates, luminescence inhibition;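 also: plate controls were vehicle for no effect and reference inhibitor for full effect; nearly all actives have a fitted effect of over 55% in size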
Target sequence (P08659 whole entry, looked up): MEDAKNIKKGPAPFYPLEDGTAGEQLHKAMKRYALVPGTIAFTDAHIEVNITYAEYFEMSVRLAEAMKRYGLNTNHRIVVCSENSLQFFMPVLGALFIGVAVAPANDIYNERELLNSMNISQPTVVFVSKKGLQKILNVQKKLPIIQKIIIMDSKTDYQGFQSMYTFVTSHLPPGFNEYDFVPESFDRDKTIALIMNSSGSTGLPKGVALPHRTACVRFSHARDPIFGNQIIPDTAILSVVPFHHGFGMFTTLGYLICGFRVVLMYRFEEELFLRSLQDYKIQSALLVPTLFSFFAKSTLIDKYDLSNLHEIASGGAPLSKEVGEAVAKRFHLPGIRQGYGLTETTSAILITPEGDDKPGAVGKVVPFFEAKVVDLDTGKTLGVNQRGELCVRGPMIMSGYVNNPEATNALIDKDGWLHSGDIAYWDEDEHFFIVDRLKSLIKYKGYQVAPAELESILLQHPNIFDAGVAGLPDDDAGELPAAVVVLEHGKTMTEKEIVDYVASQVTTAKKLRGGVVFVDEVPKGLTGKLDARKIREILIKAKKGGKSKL
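Purified P. pyralis luciferase, 10 nM final, with Km-level 10 uM D-luciferin and 10 uM ATP in 50 mM Tris acetate pH 7.5, 10 mM Mg acetate, 0.01% Tween-20, 0.05% BSA; 6-point qHTS titration about 60 µM downward; luminescence read.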
SMN2 splice up: increases expression of the SMN2 splice variant. Potency, µM (top dose mostly 46.1 µM), inactives show at the top dose activity change, positive = activation, usual class: activators. HEK293 SMN2-luciferase splicing reporter, luminescence, 30-36 h. AID 1458. hit rate 2.8% among 210,000; also: % of control where 0% means no effect; nearly all actives have a fitted effect of over 55% in size
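HEK293 cells carry an SMN2 minigene-luciferase reporter in which exon 7 inclusion puts luciferase in frame. Cells were seeded at 2000 cells/well, attached for 10-12 hours, then exposed to compounds for 30-36 hours at 37C before ONE-Glo luminescence.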
ELG1 genotox: induces genotoxicity in HEK293T cells with luciferase-tagged ELG1; HEK293T ELG1-luciferase reporter, luminescence, 16 h; Potency, µM (highest dose often 46 µM), for the others: at the top dose activity change, positive = activation, hits mostly activators; hit rate 1.3% among 330,000; AID 504466; also: % of control where 0% means no effect; nearly all actives have a fitted effect of over 60% in size
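DMSO vehicle served as control against compound-treated ELG1-luciferase HEK293T cells; exposure lasted 16 hr at 37 °C and 5% CO2, followed by ONE-Glo luminescence detection after 30 min.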
* = called active by the depositor; ? = inconclusive; nt = no result shown; [ ] = another dose, or the depositor's remark. Calls follow the shape of the dose curve; as a rule, active = well fitted curve in the direction sought with a large enough effect; inconclusive = small, poorly fitted or top-dose-only effect, or another doubt; inactive = no such curve, though single readings can be large; an effect the other way counts as inactive or inconclusive. Potency is read from the fitted curve at half-maximal effect.

SMILES	Rab9 promoter act	NPC1 promoter act	FLuc counter	SMN2 splice up	ELG1 genotox
CCOC(=O)Cc1csc(NC(=O)c2ccco2)n1	?	?	?	7.94µM*	16.4µM*
CCOC(=O)C1CCN(C(=O)Cn2ncc3c4ccccc4n(C)c3c2=O)CC1	nt	nt	-11.5%	-4.6%	nt
Cc1c(NC(=O)c2ccc(N3CCCC3)c([N+](=O)[O-])c2)cccc1-c1nc2ccccc2s1	16.6%	1.3%	2.69µM*	-36.8%	-4.5%
Cc1ccc(NC(=O)Cn2c(-c3cncs3)nc3ccccc32)c(Br)c1	nt	nt	0.6%	-11.9%	nt
COCCn1c(-c2ccc(OC)cc2)nc2ccccc21	1.5%	1.3%	19µM*	3.6%	-1.6%
O=C(Nc1ccccc1F)c1ccc(-c2ccccc2)s1	nt	nt	1.51µM*	?	nt
COc1ccc(OC)c(C(=O)COC(=O)c2c(OC)cccc2OC)c1	4.4%	-3.7%	3.1%	-15.0%	1.7%
COc1ccc(C(=O)O/N=C(/C)c2cccs2)cc1	-1.7%	-2.6%	0.0757µM*	-2.6%	1.8%
O=C(c1ccccc1-c1nc(-c2ccccc2)no1)N1CCCC1	-2.4%	-0.6%	26.9µM*	?	12.4%
O=C(c1cc(COc2ccc3c(c2)CCCC3)on1)N1CCCC1	3.98µM*	2.82µM*	10.7µM*	nt	18.3µM*
Cc1cccc(N2CCN(C(=O)c3cc4c(=O)n(C)c5ccccc5c4s3)CC2)c1C	nt	nt	2.5%	-10.8%	nt
O=C(NC(=S)Nc1ccc(CN2CCOCC2)cc1)c1ccc2c(c1)OCCO2	22.8%	?	16.9µM*	nt	-4.7%
Cc1ccc2nc(-c3ccc(NC(=O)CN(c4ccccc4C)S(C)(=O)=O)cc3)sc2c1	3.16µM*	?	2.39µM*	11.2µM*	?
CCN(CC)c1ccc(C=Nc2ccccc2)c(O)c1	-0.6%	-8.3%	4.26µM*	19.8%	6.4%
Cc1nccc(-c2cccc(NC(=O)Nc3ccc(Cl)cc3)c2)n1	-3.4%	-5.4%	4.78µM*	nt	-13.8%
Cc1cc(OCC(=O)N(Cc2ccc(N(C)C)cc2)CC2CCCO2)ccc1Cl (stereo unspecified)	nt	nt	-5.2%	4.5%	nt
CCOc1ccc(NC(=O)c2ccc(OC)cc2)cc1	20.1%[1.84 µM]	?	?	12.6%	15.9%
CCN(CC)c1ccc(C=Nc2ccc(C)cc2)c(O)c1	3.2%	0.1%	10.7µM*	8.3%	1.3%
O=C(OCC(=O)c1ccc[nH]1)c1ccc2ccccc2n1	-4.6%	-1.2%	?	6.0%	5.1%
O=C(NNC(=O)c1ccc(Br)o1)c1ccc(NC(=O)c2ccccc2)cc1	-4.3%	-2.6%	5.9%	-4.9%	4.9%
C=CCNC(=O)c1ccc(NC(=O)C2=CSCCO2)cc1	0.794µM*	0.891µM*	12µM*	nt	?
CCCC(=O)NC(C)c1nc2ccccc2n1Cc1ccccc1 (stereo unspecified)	nt	nt	0.9%	-2.2%	nt
COC(=O)c1sc(NC(=S)NC(=O)c2ccc(F)cc2)nc1C	?	27.0%	3.2%	-35.9%	10.0%
C=CCSc1nc2c(N)ncnc2n1[C@@H]1O[C@H](CO)[C@@H](O)[C@@H]1O	nt	nt	nt	-8.3%[9.22 µM]	nt
CC(=O)Nc1ccc(NC(=O)CSC2=NCCS2)cc1	-8.2%	1.6%	-0.2%	-9.7%	0.6%
SMILES	Rab9 promoter act	NPC1 promoter act	FLuc counter	SMN2 splice up	ELG1 genotox
CN(C)c1ccc(-c2cc(NCc3cccnc3)ncn2)cc1	nt	nt	nt	10µM*	nt
Cc1cc(C)nc(N/N=C/c2ccccc2OCc2cccc(Br)c2)n1	-4.6%	-0.8%	19µM*	-10.3%	0.8%
CCc1cc2c(=O)oc(-c3ccc(F)cc3)nc2s1	11.5%	2.4%	4.78µM*	nt	1.2%
Cc1cc(C(=O)COC(=O)C23CC4CC(CC(O)(C4)C2)C3)c(C)n1C	nt	nt	nt	nt	8.2µM*
COC(=O)CSc1ncc2c(n1)-c1ccccc1N(Cc1cccc(F)c1)S2(=O)=O	nt	nt	-1.9%	nt	nt
Cc1nc(C)c(-c2csc(Nc3ncccc3C)n2)s1	1.26µM*	2.51µM*	6.75µM*	nt	?
O=Cc1c(-c2ccc(F)cc2)nc2ccccn12	14.0%	10.3%	-9.7%	-3.8%	3.0%
CCc1ccc(N2C(=O)N(CC(=O)C(C)(C)C)c3ccccc3S2(=O)=O)cc1	nt	nt	0.1%	nt	nt
CC(=O)N1CCc2cc(Br)cc(S(=O)(=O)CCC(=O)N3CCN(c4ccc(F)cc4)CC3)c21	nt	nt	-6.8%	-10.4%	nt
CC(C)(C)c1ccc(COc2ccsc2C(=O)O)cc1	?	9.7%	15.1µM*	16.1%	17.6%
COCc1nnc(NC(=O)c2sc3ccccc3c2Cl)s1	?	?	5.36µM*	7.7%	?
O=C(COc1ccccc1F)NC1CC(=O)N(c2ccc3c(c2)OCCO3)C1 (stereo unspecified)	nt	nt	3.6%	nt	nt
c1cncc(-c2nnc(-c3cccnc3)nn2)c1	4.8%	16.4%	?	-89.8%	-3.9%
CC(=O)Nc1ccc2c(c1)nc1n2CCSC1	-6.8%	1.0%	-14.9%	-28.4%	14.2%
O=C(O)c1ccc(-c2ccccc2)[nH]1	-9.7%	-2.8%	6.1%	-16.0%	-2.3%
CCOc1ccccc1NC(=O)c1sc2nc3n(c(=O)c2c1C)CCCCC3	nt	nt	-6.2%	nt	nt
Nc1ccc(-c2cc(N)n(-c3ccccc3)n2)cc1	?	0.1%	?	?	9.3%
O=C(CCS(=O)(=O)c1ccc(Br)s1)Nc1cc(C(F)(F)F)cc(C(F)(F)F)c1	nt	nt	-20.0%	4.2%	nt
CCCCNc1c(-c2cccc(-c3ccc(OC)cc3)c2)nc2ccc(C)cn12	9.8%	15.9%	9.53µM*	nt	-5.2%
Cc1ccc2nc(-c3cccc(S(=O)(=O)N4CCCC4)c3)cn2c1	-0.2%	-1.0%	6.75µM*	nt	7.1%
CCOC(=O)Nc1nc(C)c(C(=O)c2ccc(Cl)cc2)s1	2.1%	-4.8%	5.4%	24.3%	-0.1%
Cc1cnc(NC(=O)c2cc3c(s2)CCCC3)s1	0.708µM*	?	0.269µM*	?	?
Cc1ccc(C(=O)COC(=O)CCCC(=O)Nc2cc(C(F)(F)F)ccc2Cl)cc1C	-4.5%	-2.6%	2.39µM*	-8.5%	0.5%
COc1ccc(-n2ncc3c(NCC4CCCO4)ncnc32)cc1 (stereo unspecified)	0.891µM*	0.562µM*	10.7µM*	11.2µM*	11.7%
Cc1cc(-c2nnc(-c3cccc(C(F)(F)F)c3)o2)no1	?	?	16.9µM*	nt	15.2%
CC(C)CCNC(=O)CN(C(=O)CCC(=O)Nc1nccs1)c1ccc2c(c1)OCCO2	2.5%	1.4%	?	nt	20.6µM*
CCCn1c(=O)c2sccc2n2c(CCCC(=O)Nc3ccc(Oc4ccccc4)cc3)nnc12	nt	nt	-16.7%	nt	nt
COc1cccc(C=Nc2ccccc2C#N)c1O	-2.2%	-2.5%	2.69µM*	?	0.0%
